Pol iota inh: DNA polymerase iota (human) inhibition | Q9UNA4 | actives 1% (n = 390,000) | Potency, µM (top dose mostly 115 µM), for inactives: top-dose activity, negative = inhibition, most hits filed as inhibitors | Pol iota fluorescent replication assay, 10 min
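Pol iota at 10 nM preincubated 15 min with compounds at room temperature; reaction started with fluorescent substrate, 50 nM final. Fluorescence read kinetically at 0 and 10 min; buffer-only wells as negative control.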
Pol eta inh-1: DNA polymerase eta (human) inhibition | Potency, µM (series often up to 114 µM), for the others: at the highest dose activity change, negative = inhibition, actives largely listed as inhibitors | recombinant Pol eta, fluorescent DNA replication assay | actives 1.2% (n = 390,000) | Q9Y253; further: on the % scale 0 is the no-effect control and ±100 the full control effect
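Pol eta at 10 nM preincubated with compounds 15 min at room temperature; reaction started with fluorescent substrate (50 nM final) and read kinetically at 0 and 10 min.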
Pol kappa inh-1: inhibitors of human DNA polymerase kappa; purified Pol kappa, fluorescent DNA synthesis assay, 10 min; AID 588579; actives 0.53% (n = 400,000); Q9UBT6; Potency, µM (titrated, usually from 107 µM), without a hit: at the highest dose activity, negative = inhibition, hits mostly inhibitors; further: on the % scale 0 is the no-effect control and ±100 the full control effect
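10 nM Pol kappa preincubated 15 min at room temperature with compounds, then reaction started with substrate at 50 nM final. Fluorescence read kinetically at 0 and 10 min; buffer-only wells served as negative control.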
WRN inhibitor: WRN helicase (human) inhibition. actives 0.46% (n = 360,000). WRN helicase unwinding, fluorescent forked duplex, kinetic. Potency, µM (series often up to 114 µM), for inactives: top-dose activity change, negative = inhibition, hits mostly inhibitors. AID 651768; further: on the % scale 0 is the no-effect control and ±100 the full control effect; nearly all actives have a fitted effect of over 55% in size
Target sequence (Q14191 whole entry, looked up): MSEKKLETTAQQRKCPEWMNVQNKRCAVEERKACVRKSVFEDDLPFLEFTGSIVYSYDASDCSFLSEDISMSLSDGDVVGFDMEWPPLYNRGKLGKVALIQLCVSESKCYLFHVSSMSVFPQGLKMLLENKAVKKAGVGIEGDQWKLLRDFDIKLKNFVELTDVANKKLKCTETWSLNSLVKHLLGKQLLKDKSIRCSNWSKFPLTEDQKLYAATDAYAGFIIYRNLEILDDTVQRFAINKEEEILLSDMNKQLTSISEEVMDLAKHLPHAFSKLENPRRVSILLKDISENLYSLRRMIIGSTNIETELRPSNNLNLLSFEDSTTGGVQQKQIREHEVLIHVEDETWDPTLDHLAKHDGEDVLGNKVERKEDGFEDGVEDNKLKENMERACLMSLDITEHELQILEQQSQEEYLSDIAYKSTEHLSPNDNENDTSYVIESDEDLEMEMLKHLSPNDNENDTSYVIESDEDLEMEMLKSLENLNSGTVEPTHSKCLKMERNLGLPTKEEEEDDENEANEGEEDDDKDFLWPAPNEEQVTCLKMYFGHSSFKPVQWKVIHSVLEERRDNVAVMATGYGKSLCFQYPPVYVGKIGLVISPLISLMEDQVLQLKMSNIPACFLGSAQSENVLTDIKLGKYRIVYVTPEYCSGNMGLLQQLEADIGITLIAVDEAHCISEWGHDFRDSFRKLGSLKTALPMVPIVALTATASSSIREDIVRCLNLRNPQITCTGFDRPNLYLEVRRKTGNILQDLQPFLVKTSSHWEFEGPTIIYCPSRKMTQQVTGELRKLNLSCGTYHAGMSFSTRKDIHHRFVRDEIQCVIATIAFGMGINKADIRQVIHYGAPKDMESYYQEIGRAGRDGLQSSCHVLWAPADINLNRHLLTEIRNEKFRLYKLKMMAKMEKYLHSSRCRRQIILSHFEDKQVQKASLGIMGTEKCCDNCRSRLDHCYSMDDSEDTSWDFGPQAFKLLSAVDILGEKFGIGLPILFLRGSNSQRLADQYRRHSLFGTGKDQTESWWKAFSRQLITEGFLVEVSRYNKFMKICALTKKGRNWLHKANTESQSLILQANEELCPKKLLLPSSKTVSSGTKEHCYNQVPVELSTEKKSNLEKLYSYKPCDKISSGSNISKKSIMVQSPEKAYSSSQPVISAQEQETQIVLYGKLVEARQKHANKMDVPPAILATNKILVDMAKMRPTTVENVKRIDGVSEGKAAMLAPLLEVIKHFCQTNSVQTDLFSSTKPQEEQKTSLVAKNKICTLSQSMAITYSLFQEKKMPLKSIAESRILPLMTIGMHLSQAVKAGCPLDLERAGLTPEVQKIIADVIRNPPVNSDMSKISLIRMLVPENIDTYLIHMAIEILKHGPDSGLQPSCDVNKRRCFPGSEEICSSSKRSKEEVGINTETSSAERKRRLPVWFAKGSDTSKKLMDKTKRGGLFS
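WRN at 20 nM final was preincubated with compound for 15 min at room temperature; reaction started with 100 nM forked duplex oligonucleotide carrying fluorophore and quencher plus 2 mM ATP (final). Unwinding followed kinetically by red fluorescence (ex 525/em 598 nm).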
Pol beta inh: DNA polymerase beta (human) inhibition | Pol beta primer extension/strand displacement, fluorescence kinetic | Potency, µM (doses to about 114 µM), for the others: at the highest dose activity change, negative = inhibition, actives largely listed as inhibitors | actives 1.3% (n = 340,000) | AID 485314; further: on the % scale 0 is the no-effect control and ±100 the full control effect
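Values derive from four-parameter Hill fits of normalized kinetic data: reads at 0 and 10 min following addition of 50 nM substrate to 10 nM Pol beta preincubated 15 min with compound.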
L3MBTL1 block: blocks human L3MBTL1; Q9Y468; AlphaScreen L3MBTL1–H3K9me1 peptide binding; Potency, µM (series often up to 57.1 µM), without a hit: top-dose activity, negative = inhibition, most hits filed as inhibitors; actives 0.66% (n = 230,000); AID 485360; further: on the % scale 0 is the no-effect control and ±100 the full control effect; nearly all actives have a fitted effect of over 60% in size
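AlphaScreen proximity signal between nickel-chelate acceptor and streptavidin donor beads (final 10 ug/mL) reports binding of 50 nM L3MBTL1 to 75 nM biotin-H3 K9me1 peptide; complex incubated with compounds 30 min at room temperature; cefsulodin titration as control.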
Pol kappa inh-2: Pol kappa (human) inhibition, cherry-pick confirmation; shares compounds with Pol eta inh-1; Potency, µM, usual class: inhibitors; actives 76% (n = 920); purified Pol-kappa, fluorescent strand-displacement substrate
Pol eta inh-2: confirmation of human DNA polymerase eta inhibitors; shares compounds with Pol eta inh-1; Pol eta primer extension, TAMRA/BHQ fluorescence, 10 min; Potency, µM, usual class: inhibitors; actives 64% (n = 2,600)
Starred values were filed as active, the others as inactive; ? = inconclusive; . = no result shown; [ ] = dose if it differs, or a comment. Rows were chosen to be rich in hits. Some 2.5% of all compounds tested hit in one or more screens of this group. The call rests on the fitted dose curve; in most records, active means well fitted curve in the direction sought with a large enough effect; inconclusive means small, poorly fitted or top-dose-only effect, or another doubt; inactive means no such curve, though single readings can be large; an effect the other way counts as inactive or inconclusive. Potency means the concentration at half of the fitted maximal effect.

SMILES	Pol iota inh	Pol eta inh-1	Pol kappa inh-1	WRN inhibitor	Pol beta inh	L3MBTL1 block	Pol eta inh-2	others
Cc1ccc2nc3sc(C(=O)NCc4ccco4)cc3cc2c1	.	.	.	.	.	.	76*
O=C(CCC1N=C2c3ccccc3N=C(SCC(=O)NCc3ccco3)N2C1=O)NCc1ccco1 (stereo not given)	13µM*	?	?	?	32µM*	.	?
CN(C)c1ccc(/C=C2\C=Cc3cc(N)ccc32)cc1	35%	.	-3%	.	.	.	.
NNc1nccc(Nc2ccccc2C(=O)O)n1	?	13µM*	?	?	?	?	?
C/C=C/COC(=O)c1[nH]c2c(c1C)C(=O)CC(c1ccco1)C2 (stereo not given)	?	22µM*	79µM*	?	22µM*	?	?
O=C(Cc1nnc(NC(=O)c2ccccc2)s1)N/N=C\c1ccc(O)c(O)c1	2.2µM*	3.2µM*	3.2µM*	18µM*	7.1µM*	0%[2.29 µM]	38*	Pol kappa inh-2=9.5*
O=C(Nc1ccc(Cl)cc1)Nc1ccc(-c2cnco2)cc1	14%	-3%	-2%	-3%[57.1 µM]	-24%	.	.
O=C(NNS(=O)(=O)c1ccccc1)c1cc2cc3ccccc3nc2s1	1%	-5%	-11%	-14%	?	-4%	.
CCN1CCN(c2cc(C)c3cc(NC(=O)c4cc(OC)cc(OC)c4)ccc3n2)CC1	-9%	?	-22%	-22%	-26%	.	.
Cc1ccc2c(=O)cc(C(=O)Nc3nc4ccc(Cl)cc4s3)oc2c1	5%	2%	3%	.	-1%	.	.
O=C(Nc1ccc2c(c1)OCCO2)c1ccc(Cl)cc1Cl	-11%	-7%	-6%	-1%	8%	29%[2.29 µM]	.
CC(/C=C/c1ccco1)=N\NC(=O)c1cc(Cl)ccc1O	40µM*	22µM*	79µM*	?	?	.	?
COC(=O)c1ccc(C)c(NC(=O)CSc2sc3c(O)cc(=O)[nH]c3c2C#N)c1	13µM*	10µM*	22µM*	?	35µM*	.	?	Pol kappa inh-2=?
CN(c1ccccc1C(=O)O)S(=O)(=O)c1ccc2c3c(cccc13)C(=O)N2	?	13µM*	79µM*	?	13µM*	?	?
Cc1cc(=O)oc2cc(OCC(=O)NC(Cc3c[nH]c4ccc(O)cc34)C(=O)O)c(Cl)cc12 (stereo not given)	71µM*	25µM*	?	-12%	?	.	?
O=C(O)c1cccc(Cn2c(Cl)c(/C=N/NC(=O)c3ccccc3Cl)sc2=O)c1	15%	-5%	-1%	-9%	7%	26%	.
CCCCNC(=O)c1ccc2nc(-c3ccco3)c(-c3ccco3)nc2c1	?	14µM*	8.9µM*	79µM*	20µM*	32µM*	?	Pol kappa inh-2=21*
Cc1cccn2c(=O)c3cc(C#N)c(=NC(=O)c4ccco4)n(Cc4ccco4)c3nc12	?	?	?	-29%[57.1 µM]	14µM*	-24%	?
Cc1cc(/C=C2\SC(=S)NC2=O)c(C)n1-c1cccc(O)c1	?	35µM*	-18%	?	45µM*	-29%	?
C=CCN1C(=O)CSc2ccc(C(=O)NCCC3=CCCCC3)cc21	8%	-15%	-13%	-11%	2%	.	.
NC(=O)N/N=C/c1ccc(-c2ccc(S(=O)(=O)Nc3ncccn3)cc2)o1	?	35µM*	?	-7%[11.6 µM]	.	-23%	67*	Pol kappa inh-2=38*
O=C(COc1ccc(Cl)cc1)Nc1nnc(S(=O)(=O)N2CCc3ccccc32)s1	7%	?	-7%	.	11%	.	.
O=C(O)c1c(C(=O)O)c(-c2ccc(Cl)c(Cl)c2)n2c1CSC2	?	50µM*	-45%	-17%[11.6 µM]	?	.	.	Pol kappa inh-2=38*
CCOc1ccc(C(=O)NC(=S)Nc2ccccn2)cc1[N+](=O)[O-]	-2%	-4%	-11%	-5%	9%	-7%	.
Cc1noc(C)c1NC(=O)Nc1cccc2c1O[C@H](CN(C)C(=O)Nc1ccc3c(c1)OCO3)[C@@H](C)CN([C@H](C)CO)C2=O	5%	-5%	-6%	-7%	.	8%	.
SMILES	Pol iota inh	Pol eta inh-1	Pol kappa inh-1	WRN inhibitor	Pol beta inh	L3MBTL1 block	Pol eta inh-2	others
CCN(CC)Cc1cc(O)c(CN(CC)CC)cc1O	?	50µM*	8.9µM*	50µM*	3.5µM*	3.2µM*	?
CCOc1ccc(CCNC(=O)c2ccc(-c3nc(CSc4ccc(C)cc4)c(C)o3)cc2)cc1	25%	-10%	-4%	.	3%	.	.
CC[C@]12C(=O)N(C)C[C@H]([C@@H]3C(=O)N(C)C(=O)[C@@H]31)N2C(=O)c1ccc(Br)cc1	-13%	3%	-11%	6%	.	.	.
CC(=O)NCCNc1nc(-c2c(C)noc2C)nc2ccccc12	.	.	3%[60.1 µM]	.	.	.	.
COc1cc(CC(=O)OCC(=O)NCc2ccco2)cc(OC)c1OC	?	50µM*	-26%	-5%[11.6 µM]	.	?	?
NC(=S)N=Nc1c(O)[nH]c2ccc(F)cc12	32%	-15%	-4%	-17%	28%	-6%	.
O=C(CC(Sc1ccc(Br)cc1)C(=O)O)c1ccc(Br)cc1 (stereo not given)	.	.	.	.	-9%	.	.
COc1ccc(C2=Nn3c(nnc3-c3ccccc3OC)SC2)cc1OCC1CC1	-16%	-9%	40µM*	.	.	-6%	.	Pol kappa inh-2=0.67*
COc1cc(/C=C2/C(=O)NN(c3ccc(C)c(Cl)c3)C2=O)cc([N+](=O)[O-])c1O	8%	28µM*	4%	?	35µM*	.	85*
O=[N+]([O-])c1ccc2c(c1)Cc1cc(F)ccc1-2	-2%	-11%	7%	3%	.	.	.
O=C(CSc1nnc(NC(=O)C2CC(=O)N(c3ccccc3)C2)s1)NCC1CCCO1 (stereo not given)	2%	-26%	-7%	-12%	66%	.	.
Nc1nc(SCC(=O)Nc2cc(Cl)c(Cl)cc2Cl)n[nH]1	71%	-6%	-7%	9%	.	-9%	.
C/C(=N\NC(=O)c1ccc(Br)cc1)C1C(=O)c2ccccc2C1=O	8%	-17%	-12%	-30%	22%	.	.
CCc1nn(CC(=O)NCCCN(CC)CC)c(=O)c2cc3sc(C)cc3n12	54%	-19%	-11%	5%	27%	.	.

Screening data deposited in PubChem BioAssay by National Center for Advancing Translational Sciences (NCATS).
